From PubChem BioAssay AID1159580 (chemical genetic matrix, 2015)
Several values for one entry are separate records, joined by “and”; a condition that tells them apart may be missing. Equal values may be shown once. The whole screen tested about 5,500 compounds, of which about 2,000 (36%) were called active. Not shown: some 18% with an inconclusive outcome. Rule as the data show it: active = normalized growth mostly below about 0.91 (no sharp cut-off); inconclusive = no clear call, values can overlap the other calls; inactive = mostly above about 0.92. This is one part of the list.

Assay: chemical genetic growth profiling, strain panel (AID 1159580);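 also: tested at 20 µM; growth read once vehicle control cultures reached saturation at 30 °C; 1 = growth at the plate median or of vehicle wells; lower values mean less growth of the strain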
Settings: S. cerevisiae deletion strains, growth OD

Measured: normalized growth

O=[N+]([O-])c1ccc(O)c([N+](=O)[O-])c1
inactive: locus YDL035C, strain GPR1, stronger effect = lower value 0.871 | locus YDL074C, strain BRE1, stronger effect = lower value 0.824 | locus YDR069C, strain doa4, stronger effect = lower value 0.936 | locus YDR137W, strain rgp1, stronger effect = lower value 0.915 | locus YDR195W, strain ref2 0.927 | locus YGR229C, strain SMI1, stronger effect = lower value 0.81 | locus YHR013C, strain ard1, stronger effect = lower value 0.981 | locus YIL073C, strain SPO22, stronger effect = lower value 0.986 | locus YJR043C, strain POL32, stronger effect = lower value 0.892
0.801 (inactive) and 0.3 (active): locus YJL095W, strain BCK1, stronger effect = lower value
active: locus YAL013W, strain DEP1, stronger effect = lower value 0.837 | locus YAL021C, strain ccr4, stronger effect = lower value 0.869 | locus YAL026C, strain drs2, stronger effect = lower value 0.776 | locus YAL030W, strain snc1, stronger effect = lower value 0.812 | locus YBL061C, strain skt5, stronger effect = lower value 0.832 | locus YBR009C, strain hhf1, stronger effect = lower value 0.823 | locus YBR021W, strain FUR4, stronger effect = lower value 0.647 | locus YBR023C, strain chs3, stronger effect = lower value 0.88 | locus YBR171W, strain sec66, stronger effect = lower value 0.799 | locus YBR229C, strain ROT2, stronger effect = lower value 0.839 | locus YBR231C, strain swc5, stronger effect = lower value 0.851 | locus YBR279W, strain paf1, stronger effect = lower value 0.817 | locus YCL011C, strain gbp2, stronger effect = lower value 0.807 | locus YCL016C, strain dcc1, stronger effect = lower value 0.873 | locus YCL029C, strain bik1, stronger effect = lower value 0.693 | locus YCL069W, strain vba3, stronger effect = lower value 0.775 | locus YCR088W, strain abp1, stronger effect = lower value 0.775 | locus YDL005C, strain med2, stronger effect = lower value 0.875 | locus YDL040C, strain nat1, stronger effect = lower value 0.848 | locus YDL101C, strain DUN1, stronger effect = lower value 0.877 | locus YDL134C, strain PPH21, stronger effect = lower value 0.796 | locus YDL185W, strain tfp1, stronger effect = lower value 0.109 | locus YDL192W, strain arf1, stronger effect = lower value 0.759 | locus YDR001C, strain nth1, stronger effect = lower value 0.766 | locus YDR101C, strain arx1, stronger effect = lower value 0.686 | locus YDR150W, strain NUM1, stronger effect = lower value 0.788 | locus YDR159W, strain sac3, stronger effect = lower value 0.677 | locus YDR162C, strain NBP2, stronger effect = lower value 0.785 | locus YDR297W, strain sur2, stronger effect = lower value 0.826 | locus YDR318W, strain mcm21, stronger effect = lower value 0.727 | locus YDR334W, strain swr1, stronger effect = lower value 0.742 | locus YDR335W, strain msn5, stronger effect = lower value 0.798 | locus YDR388W, stronger effect = lower value 0.694 | locus YDR392W, strain spt3, stronger effect = lower value 0.674 | locus YDR502C, strain sam2, stronger effect = lower value 0.735 | locus YEL003W, strain gim4, stronger effect = lower value 0.829 | locus YEL037C, strain rad23, stronger effect = lower value 0.797 | locus YEL061C, strain CIN8 (second series), stronger effect = lower value 0.794 | locus YEL061C, strain CIN8, stronger effect = lower value 0.817 | locus YER015W, strain faa2, stronger effect = lower value 0.795 | locus YER016W, strain bim1, stronger effect = lower value 0.89 | locus YER110C, stronger effect = lower value 0.64 | locus YER111C, strain swi4, stronger effect = lower value 0.79 | locus YER155C, strain BEM2 (second series), stronger effect = lower value 0.615 | locus YER155C, strain BEM2, stronger effect = lower value 0.63 | locus YER167W, strain BCK2, stronger effect = lower value 0.76 | locus YFR010W, strain ubp6, stronger effect = lower value 0.861 | locus YGL078C, strain dbp3, stronger effect = lower value 0.252 | locus YGL086W, strain mad1, stronger effect = lower value 0.779 | locus YGL167C, strain pmr1, stronger effect = lower value 0.84 | locus YGL173C, strain kem1, stronger effect = lower value 0.822 | locus YGL227W, strain vid30, stronger effect = lower value 0.743 | locus YGL240W, strain doc1, stronger effect = lower value 0.739 | locus YGL248W, strain PDE1, stronger effect = lower value 0.81 | locus YGL253W, strain hxk2, stronger effect = lower value 0.717 | locus YGR078C, strain PAC10, stronger effect = lower value 0.789 | locus YGR135W, strain pre9, stronger effect = lower value 0.76 | locus YGR252W, strain gcn5, stronger effect = lower value 0.709 | locus YHR027C, strain rpn1, stronger effect = lower value 0.814 | locus YHR079C, strain IRE1 (second series), stronger effect = lower value 0.665 | locus YHR079C, strain IRE1, stronger effect = lower value 0.254 | locus YHR094C, strain hxt1, stronger effect = lower value 0.681 | locus YHR129C, strain ARP1, stronger effect = lower value 0.738 | locus YHR142W, strain chs7, stronger effect = lower value 0.792 | locus YHR200W, strain rpn10, stronger effect = lower value 0.736 | locus YIL066C, strain RNR3, stronger effect = lower value 0.794 | locus YIL125W, strain kgd1, stronger effect = lower value 0.211 | locus YIR030C, strain dcg1, stronger effect = lower value 0.694 | locus YJL092W, strain hpr5, stronger effect = lower value 0.759 | locus YJL095W, strain BCK1 (second series), stronger effect = lower value 0.834 | locus YJL115W, strain asf1, stronger effect = lower value 0.757 | locus YJL129C, strain trk1, stronger effect = lower value 0.694 | locus YJL134W, strain LCB3, stronger effect = lower value 0.777 | locus YJL154C, strain vps35, stronger effect = lower value 0.773 | locus YJL164C, strain tpk1, stronger effect = lower value 0.863 | locus YJL166W, strain qcr8, stronger effect = lower value 0.85 | locus YJL168C, strain set2, stronger effect = lower value 0.719 | locus YJL187C, strain SWE1 (second series), stronger effect = lower value 0.825 | locus YJL187C, strain SWE1, stronger effect = lower value 0.842 | locus YJR066W, strain TOR1, stronger effect = lower value 0.254 | locus YJR075W, strain HOC1, stronger effect = lower value 0.824
